ELG1 genotoxic: induces genotoxicity in HEK293T cells with luciferase-tagged ELG1; HEK293T ELG1-luciferase reporter, luminescence, 16 h; Potency, µM (series often up to 46 µM), usual class: activators; 330,000 compounds, 1.3% hits; also: nearly all actives have a fitted effect of over 60% in size
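Genotoxic stress is detected as increased luminescence from luciferase-tagged ELG1 in HEK293T cells, measured with ONE-Glo after a 16 hr treatment at 37 °C.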
Rab9 promoter act: activates the Rab9 promoter; Potency, µM (doses to about 9.22 µM), hits mostly activators; 320,000 compounds, 2.8% hits; AID 485297; Huh7 Rab9 promoter-luciferase reporter, luminescence, 24 h; also: nearly all actives have a fitted effect of over 60% in size
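Huh7 cells stably carrying Rab9 promoter–luciferase reporter, plated 1500 cells/well, compound added after 2 h and incubated 24 h at 37 °C; luciferase luminescence then read after 10 min with detection reagent.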
KinaseGlo FLuc: blocks Kinase-Glo luciferase, a counter-screen artifact; AID 1379; 200,000 compounds, 0.28% hits; Potency, µM (titrated, usually from 38.3 µM), hits mostly inhibitors; Q27757; Kinase-Glo luciferase, ATP luminescence, 8 min; also: nearly all actives have a fitted effect of over 60% in size
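Luminescence was the read-out, taken after 8-minute incubation at ambient temperature. Luciferase turned over luciferin with 10 uM ATP in imidazole pH 7.2 buffer containing KCl, MgCl2, Tween 20 and BSA.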
NPC1 prom act: activators of NPC1 promoter | Huh7 NPC1 promoter luciferase reporter, 24 h | 320,000 compounds, 2.4% hits | Potency, µM (titrated, usually from 9.22 µM), most hits filed as activators; also: nearly all actives have a fitted effect of over 60% in size
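Quantitative HTS used a cell-based reporter: Huh7 cells stably bearing the NPC1 promoter upstream of luciferase were treated with compounds for 24 h, and promoter activation was read as luminescence.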
FLuc modulator: counter-screen for miR-21 project: firefly luciferase inhibitors or activators. purified FLuc, Km substrates, luminescence inhibition. 360,000 compounds, 6.9% hits. Potency, µM (titrated, usually from 57.5 µM), hits mostly inhibitors. P08659; also: nearly all actives have a fitted effect of over 55% in size
Target sequence (P08659 whole entry, looked up): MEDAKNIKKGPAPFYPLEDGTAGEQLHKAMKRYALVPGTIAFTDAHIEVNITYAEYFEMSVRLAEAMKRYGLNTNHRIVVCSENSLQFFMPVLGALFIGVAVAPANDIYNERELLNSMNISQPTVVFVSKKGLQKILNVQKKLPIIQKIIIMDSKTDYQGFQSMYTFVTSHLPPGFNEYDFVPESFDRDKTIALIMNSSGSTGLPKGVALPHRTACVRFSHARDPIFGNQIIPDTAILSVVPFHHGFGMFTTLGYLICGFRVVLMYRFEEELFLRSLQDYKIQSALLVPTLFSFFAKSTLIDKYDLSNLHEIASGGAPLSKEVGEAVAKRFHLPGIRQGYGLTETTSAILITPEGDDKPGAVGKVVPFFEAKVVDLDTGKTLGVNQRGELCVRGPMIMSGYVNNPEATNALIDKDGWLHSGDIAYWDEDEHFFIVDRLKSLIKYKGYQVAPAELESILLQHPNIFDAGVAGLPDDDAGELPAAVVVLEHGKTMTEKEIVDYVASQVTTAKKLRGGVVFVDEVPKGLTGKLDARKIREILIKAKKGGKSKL
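Biochemical qHTS of compounds, final roughly 60 µM downward over six points, against 10 nM purified firefly luciferase using Km concentrations of substrates (10 uM D-luciferin, 10 uM ATP) in Tris acetate pH 7.5 buffer; luminescence output.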
SMN2 splice enh: SMN2 splice variant enhancement; HEK293 SMN2-luciferase splicing reporter, luminescence, 30-36 h; Potency, µM (titrated, usually from 46.1 µM), most hits filed as activators; 210,000 compounds, 2.8% hits; also: nearly all actives have a fitted effect of over 55% in size
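HEK293 cells carry an SMN2 minigene-luciferase reporter in which exon 7 inclusion puts luciferase in frame. Cells were seeded at 2000 cells/well, attached for 10-12 hours, then exposed to compounds for 30-36 hours at 37C before ONE-Glo luminescence.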
Large screens that a line does not name were inactive. An excerpt weighted towards active compounds, which were near 7.3% of everything screened. Calls follow the shape of the dose curve; as a rule, active = well fitted curve in the direction sought with a large enough effect; inconclusive = small, poorly fitted or top-dose-only effect, or another doubt; inactive = no such curve, though single readings can be large; an effect the other way counts as inactive or inconclusive.

CC(Sc1nnc(-c2ccccc2Br)o1)C(=O)N1CCOCC1 (stereo unspecified)	none (no result: KinaseGlo FLuc, SMN2 splice enh)
Cc1ccc(NC(=O)Nc2ccc3c(c2)OCO3)cc1F	ELG1 genotoxic 9.2µM, Rab9 promoter act 1.3µM, NPC1 prom act 1.1µM, FLuc modulator 0.6µM (no result: KinaseGlo FLuc, SMN2 splice enh)
CCn1nc(-c2ccccc2)c(-c2ccccc2)c(C(=O)Nc2ccccc2C(N)=O)c1=O	none (no result: ELG1 genotoxic, Rab9 promoter act, KinaseGlo FLuc, NPC1 prom act)
COc1ccc2c(c1)CC(C(=O)Nc1c(C)cc(C)cc1C)CO2 (stereo unspecified)	none (no result: ELG1 genotoxic, Rab9 promoter act, KinaseGlo FLuc, NPC1 prom act, SMN2 splice enh)
CCCCCC(=O)Nc1ccc(N2CCN(CC)CC2)c(Cl)c1	ELG1 genotoxic 18.4µM, NPC1 prom act inconclusive, FLuc modulator inconclusive, SMN2 splice enh inconclusive
COc1ccc(Br)c2c1-c1nc(NC(=O)c3cccc(C)c3)sc1C2	none (no result: ELG1 genotoxic, Rab9 promoter act, KinaseGlo FLuc, NPC1 prom act)
Cc1c(C(=O)O)nnn1-c1ccccc1	none
CCOC(=O)/C=C(\C)N1N=C(c2ccccc2)CC1c1ccccc1 (stereo unspecified)	Rab9 promoter act inconclusive, FLuc modulator 17µM, SMN2 splice enh inconclusive
Nc1ccc(C(=O)OCC(=O)N2CCOCC2)cc1[N+](=O)[O-]	ELG1 genotoxic inconclusive, Rab9 promoter act inconclusive, NPC1 prom act inconclusive, FLuc modulator inconclusive, SMN2 splice enh 20µM
C/C(N)=C(/C#N)C(=O)CSc1nnc(Nc2cccc(C)c2)s1	ELG1 genotoxic inconclusive, Rab9 promoter act inconclusive, NPC1 prom act inconclusive, FLuc modulator 5.36µM, SMN2 splice enh 15.8µM
CCc1nnc2c(Nc3ccc(Br)c(C)c3)nc3ccccc3n12	none (no result: ELG1 genotoxic, Rab9 promoter act, KinaseGlo FLuc, NPC1 prom act, SMN2 splice enh)
Cc1cc(C)cc(NC(=O)CSCc2cc(=O)c3cc(Cl)ccc3[nH]2)c1	none (no result: ELG1 genotoxic, Rab9 promoter act, KinaseGlo FLuc, NPC1 prom act, SMN2 splice enh)
CC(=O)OCC(=O)N1N=C(c2ccc3ccccc3c2)CC1c1ccccc1 (stereo unspecified)	Rab9 promoter act 3.2µM, NPC1 prom act inconclusive
CCOc1cc(/C=C2\C(=O)NN(c3ccccc3)C2=O)cc([N+](=O)[O-])c1O	FLuc modulator 17µM
O=C(O)CSc1ccc([N+](=O)[O-])cc1[N+](=O)[O-]	none (no result: ELG1 genotoxic, Rab9 promoter act, NPC1 prom act, FLuc modulator)
COCCn1c(C)cc(C(=O)CSc2nnnn2C2CCCC2)c1C	ELG1 genotoxic inconclusive, Rab9 promoter act inconclusive, NPC1 prom act 0.1µM, FLuc modulator 0.0849µM (no result: KinaseGlo FLuc, SMN2 splice enh)
Cc1ccc(SCN2CCCCC2)cc1 (tested in a mixture with another compound)	none (no result: ELG1 genotoxic, Rab9 promoter act, NPC1 prom act, FLuc modulator)
COc1ccc(-c2nc3n(n2)C(c2ccc(OC)c(OC)c2)C(C(=O)Nc2cccnc2)=C(C)N3)cc1 (stereo unspecified)	none (no result: ELG1 genotoxic, Rab9 promoter act, KinaseGlo FLuc, NPC1 prom act, SMN2 splice enh)
O=C(/C=C/c1cccc(Oc2ccccc2)c1)N1CCOCC1	ELG1 genotoxic inconclusive, Rab9 promoter act 1.6µM, NPC1 prom act inconclusive, FLuc modulator 15µM (no result: SMN2 splice enh)
COc1ccc(-c2cc3ccccc3c(=O)o2)cc1	SMN2 splice enh 12.6µM (no result: ELG1 genotoxic, Rab9 promoter act, NPC1 prom act, FLuc modulator)
Cn1nc(C(=O)Nc2nc3ccccc3[nH]2)ccc1=O	Rab9 promoter act 2.24µM, NPC1 prom act inconclusive, FLuc modulator 16.9µM, SMN2 splice enh 12.6µM
Cc1ccc(Nc2nc(C(=O)N3CCC(C(=O)N4CCN(C)CC4)CC3)cs2)cc1	none
Cc1ccsc1CCNC(=O)C1CCC(=O)N(CCc2cccc(F)c2)C1 (stereo unspecified)	ELG1 genotoxic inconclusive, Rab9 promoter act 2.5µM, NPC1 prom act 2.8µM, FLuc modulator 21µM (no result: KinaseGlo FLuc, SMN2 splice enh)
COc1ccc2c(c1)c1c(c(=O)n(-c3ccc(OC)c(OC)c3)c(=O)n1CC(=O)N1CCCC1)n2C	none (no result: ELG1 genotoxic, Rab9 promoter act, KinaseGlo FLuc, NPC1 prom act, SMN2 splice enh)
COc1ccc(-c2nc(CSCC(=O)NCCc3ccc(C)cc3)c(C)o2)cc1OC	none (no result: ELG1 genotoxic, Rab9 promoter act, KinaseGlo FLuc, NPC1 prom act)
COc1cccc(-c2ccc(-c3noc(-c4ccccc4Br)n3)c(OC)n2)c1	FLuc modulator inconclusive (no result: ELG1 genotoxic, Rab9 promoter act, KinaseGlo FLuc, NPC1 prom act)
CN1CCN(C(=O)c2ccccc2-c2nc(-c3ccccc3)no2)CC1	FLuc modulator inconclusive
Cc1nc2cc(NC(=O)CCS(=O)(=O)c3ccccc3)ccc2s1	ELG1 genotoxic inconclusive, Rab9 promoter act 1.4µM, NPC1 prom act 2µM, FLuc modulator 9.5µM, SMN2 splice enh 10µM
CCOC(=O)c1cc(-c2ccc(F)cc2)nc2c1c(=O)[nH]c(=O)n2Cc1ccccc1	ELG1 genotoxic inconclusive (no result: KinaseGlo FLuc, SMN2 splice enh)
CCOc1ccc(NC(=O)C2CCN(C(=O)N3CC(C)Oc4ccc(Cl)cc43)CC2)cc1 (stereo unspecified)	none (no result: ELG1 genotoxic, Rab9 promoter act, KinaseGlo FLuc, NPC1 prom act, SMN2 splice enh)
Cc1ccc(SC[C@H](CC(C)C)N2CCN(C)CCC2=O)cc1	ELG1 genotoxic inconclusive, Rab9 promoter act 3.55µM, NPC1 prom act inconclusive, FLuc modulator 15.1µM (no result: KinaseGlo FLuc, SMN2 splice enh)
COC(=O)c1cc(CSc2nc3ccccc3[nH]2)oc1C	ELG1 genotoxic 9.2µM, Rab9 promoter act inconclusive, NPC1 prom act inconclusive, FLuc modulator 7.6µM
